From PubChem
Rows were chosen to be rich in hits. Some 1.8% of all compounds tested hit in one or more screens of this group.
MBD2 DNA inh = inhibitors of MBD2 binding to methylated DNA, primary screen, biochemical, TR-FRET, DNA-binding domain, human | Methyl-CpG-binding domain protein 2 (Homo sapiens), Q9UBB5 | MBD2 binding to methylated oligonucleotide | inhibition, % at 4.4 µM | 370,000 compounds, 0.31% hits; in the data active = inhibition above about 13%
Target sequence (Q9UBB5 whole entry, looked up, the tested form may be a part): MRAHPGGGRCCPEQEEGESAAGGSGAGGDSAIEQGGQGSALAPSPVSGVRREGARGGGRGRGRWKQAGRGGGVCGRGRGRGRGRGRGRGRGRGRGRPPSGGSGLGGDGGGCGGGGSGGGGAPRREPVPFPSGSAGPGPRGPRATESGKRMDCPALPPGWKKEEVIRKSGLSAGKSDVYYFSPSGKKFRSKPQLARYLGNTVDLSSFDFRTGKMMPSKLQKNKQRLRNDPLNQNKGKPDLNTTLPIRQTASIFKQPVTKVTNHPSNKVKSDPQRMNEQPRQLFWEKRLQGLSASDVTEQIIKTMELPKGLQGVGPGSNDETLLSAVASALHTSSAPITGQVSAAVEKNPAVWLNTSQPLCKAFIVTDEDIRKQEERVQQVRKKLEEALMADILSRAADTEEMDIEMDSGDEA
Neddyl block = inhibitors of cullin neddylation, primary screen, biochemical, TR-FRET, uHTS, NAE and Ubc12; NEDD8-conjugating enzyme Ubc12 (Homo sapiens) + NEDD8-activating enzyme E1 regulatory …; 360,000 compounds, 0.58% hits; calls only at 25 µM; in the data active = inhibition above about 36%
UBC13 polyUb = UBC13 polyubiquitin chain formation inhibitors, primary screen, biochemical, TR-FRET, uHTS | inhibition, % at 20 µM | Ubiquitin-conjugating enzyme E2 N (Homo sapiens), P61088 | 330,000 compounds, 0.47% hits; in the data active = inhibition above about 45%, passing the limit was not always enough
Target sequence (P61088 whole entry, looked up): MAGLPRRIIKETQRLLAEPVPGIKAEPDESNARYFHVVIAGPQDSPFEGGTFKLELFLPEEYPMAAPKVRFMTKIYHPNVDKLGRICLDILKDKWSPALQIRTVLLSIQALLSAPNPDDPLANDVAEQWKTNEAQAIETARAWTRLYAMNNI
UHRF1 binding = UHRF1 methylated DNA binding inhibitors, primary screen, counter-screen for MBD2 inhibitor project, biochemical, TR-FRET, human UHRF1, single concentration; 370,000 compounds, 0.75% hits; UHRF1 binding to methylated oligo; inhibition, % at 4.4 µM; E3 ubiquitin-protein ligase UHRF1 (Homo sapiens), Q96T88; in the data active = inhibition above about 21%;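 also: UHRF1 SRA domain binding a hemimethylated CpG hairpin DNA probe; 0% = median of test compound wells and 100% = reference inhibitor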
Neddyl conf = blockade of NEDD8 conjugation to cullin – biochemical, TR-FRET, single concentration, confirmation | shares compounds with Neddyl block | 1,800 compounds, 13% hits | AID 652217, 2013 | calls only at 25 µM | TR-FRET cullin neddylation biochemical assay; in the data active = inhibition above about 40%;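 also: neddylation substrate is the cullin 1 ring ligase complex with SKP2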
Active calls of the source: *; i = inactive; x = not tested or not shown; + = active, no number.

SMILES | MBD2 DNA inh | Neddyl block | UBC13 polyUb | UHRF1 binding | Neddyl conf
Cc1cc(NCCOCCO)n2c(nc3ccccc32)c1C#N | -3 | x | 9 | -2 | x
O=C(NC(=S)NNC(=O)[C@H]1C[C@@H]1c1ccccc1)c1ccc(F)cc1 | 4 | i | -26 | -2 | x
COc1ccccc1Nc1cc(C)nc2c(C)ccc([N+](=O)[O-])c12 | 0 | + | -12 | 0 | i
COc1cccc2c(=O)cc(C)n(CC(=O)Nc3cccc(C)c3)c12 | -3 | + | -19 | -2 | i
O=C(NCCNC(=O)c1ccccc1O)c1ccccc1O | -1 | i | -2 | -1 | x
Cc1ccccc1N1CCN(C(=O)CCn2nnc3ccccc32)CC1 | 0 | x | x | 1 | x
Cc1ccc(-c2nnc(Nc3ccc(CC(N)=O)cc3)c3ccccc23)cc1 | -8 | + | 6 | -1 | i
O=C(c1ccccc1)N1CCN(c2cc(Cl)nc3cc(-c4cccc(Cl)c4)nn23)CC1 | -1 | i | x | 2 | x
CCc1noc(C)c1C(=O)OCC(=O)Nc1ccc(F)cc1Cl | -3 | i | -11 | 0 | x
COC(=O)c1ccc2[nH]c3c(c2c1)CC(C)CC3 (centres undefined) | 2 | + | -1 | -3 | +
Cc1nc(NC(=O)CN2CCN(c3ccccc3F)CC2)sc1C(=O)N(C)C | 4 | i | 1 | 2 | x
O=c1oc2ccccc2cc1-c1nnc(NCc2ccco2)s1 | -2 | + | -8 | -6 | i
CCCc1ccc2oc(C(=O)N3CCN(c4cnccn4)CC3)c(C)c2c1 | -4 | + | 2 | -2 | i
Cc1cc2n(n1)C(c1ccc3c(c1)OCO3)Nc1ccccc1-2 (centres undefined) | 0 | + | 12 | 1 | i
COc1ccc(CCNC(=O)CC2Nc3cc(C)c(C)cc3NC2=O)cc1OC (centres undefined) | 2 | + | -3 | 0 | i
O=C(Cn1nc(-c2ccco2)ccc1=O)Nc1cc(Cl)ccc1Cl | 0 | + | 4 | -3 | i
O=C(CCC1CCCC1)NNC(=O)c1cc2ccccc2cc1O | 1 | i | 4 | -2 | x
CCN(C1CCCCC1)S(=O)(=O)c1ccc(OC)c(C)c1 | 8 | i | -4 | 24* | x
O=c1c(Cc2ccccc2)c(O)c2cccc3c4c(n1c23)CCCC4 | 1 | + | 6 | -2 | i
Nc1nnc(-c2cc3ccccc3oc2=O)s1 | -7 | + | -7 | -13 | +
CCc1c(C)n2nc(C)cc2[nH]c1=O | -1 | + | 7 | 2 | +
CCOC(=O)C1=C(C)NC(C)=C(C(=O)OCC)C1C(=O)OCC(=O)N(C)Cc1ccccc1 | 10 | + | 7 | 1 | i
CCCCC(=O)c1ccc(O)cc1 | 0 | i | 5 | -4 | x
Cc1sc2ncnc(N/N=C/c3ccccc3O)c2c1C | -3 | + | x | -4 | x
CN(C)/C=C1/Sc2ccccc2C1=O | -2 | i | -12 | -3 | x
SMILES | MBD2 DNA inh | Neddyl block | UBC13 polyUb | UHRF1 binding | Neddyl conf
CC(=O)c1ccc(NC(=O)c2ccc3nc(C)sc3c2)cc1 | 4 | i | -1 | 2 | x
Cc1cccc(NC(=O)CSc2ccc(-c3ccc4c(c3)OCO4)nn2)c1C | 13 | i | 8 | 27* | x
CCOC(=O)C1=NN(c2ccc(C)cc2)CC1C(=O)OC (centres undefined) | 5 | + | 3 | 2 | i
Cc1nc2ccc(-c3nc4ccccc4[nH]3)cc2[nH]1 | 7 | + | 7 | 4 | i
Nc1nc2ccccc2n1C(=O)c1ccc(F)cc1 | -3 | i | 2 | 1 | x
C=CCNC(=S)N/N=C(\C)c1ccc(OC)cc1 | 10 | i | -38 | 27* | x
C=CCn1c(=O)c(C(=O)Nc2cccnc2)c(O)c2ccccc21 | 0 | i | 10 | 0 | x
O=C(NCc1ccc(F)cc1)C1Cc2ccccc2CN1C(=O)c1ccco1 (centres undefined) | -1 | i | -10 | -3 | x
Cc1csc2ncc(C(=O)NCCc3ccccc3)c(=O)n12 | 8 | + | 13 | 0 | i
NC(=O)/C(=C/c1ccco1)C(N)=S | 1 | + | -5 | 5 | i
COc1ccc(-c2nnc3sc(COc4ccccc4)nn23)cc1 | 2 | i | -18 | 0 | x
O=C(O)c1cc([N+](=O)[O-])ccc1Nc1ccccc1 | -1 | i | -12 | 3 | x
Cc1ccc(C)c(C(C)NC(=O)c2ccccc2Br)c1 (centres undefined) | 0 | i | -3 | 22* | x
O=C1c2ccccc2NC(c2cccc([N+](=O)[O-])c2)N1CCc1ccccc1 (centres undefined) | -3 | i | -12 | -1 | x
Cc1ccccc1NC(=O)NNC(=O)c1ccc2ccccc2c1O | 4 | + | 2 | -2 | +
O=C1CSC(c2cn(-c3ccccc3)nc2-c2cc3ccccc3oc2=O)N1Cc1cccnc1 (centres undefined) | -1 | + | 5 | -1 | i
OCC(CCc1c[nH]c2ccccc12)c1c[nH]c2ccccc12 (centres undefined) | 8 | x | x | 2 | x
COc1ccc(Cl)cc1NC(=O)c1nnn(CC(=O)Nc2ccc(C)c(C)c2)c1N | 3 | + | -4 | 5 | i
CC1CCCC(C(=O)O)N1C(=O)CCSC(=O)c1ccccc1 (centres undefined) | 3 | i | 6 | 2 | x
Cc1ccc2c(c1)c1c3n2CC(=C2C(=O)OC(C)(C)OC2=O)NC3CCC1 (centres undefined) | -8 | + | -2 | 1 | i
CCc1ccc(OCc2nnc(-c3ccccc3Br)o2)cc1 | 3 | i | -7 | 2 | x
CCOCCCn1c(=NC(=O)c2cccnc2)c(C(=O)OCC)cc2c(=O)n3ccccc3nc21 | -2 | x | -11 | -5 | +
Cc1cc(-c2ccc(Cl)cc2)c2cnn(C(C)C)c2n1 | -2 | i | 7 | 3 | x
Cc1cc(C)cc(C(=O)NCCn2cc(SCC(=O)N3CCOCC3)c3ccccc32)c1 | 2 | i | 8 | 38* | x
CNC(=O)/C(C#N)=C/c1ccc(-c2nc3ccccc3s2)o1 | -8 | i | -2 | -2 | x
CCOc1ccccc1N1CCN(C(=O)c2c(CC)noc2C)CC1 | 0 | i | -2 | -1 | x
N[C@@H](Cc1c[nH]c2ccccc12)C(=O)O | x | x | 2 | x | x
